Source: ChEMBL document CHEMBL3988442, “University of Dundee, Small-Polar-MMV Screening Library” (2021)

target: T1, Tyrosyl-tRNA synthetase, putative (Trypanosoma cruzi (strain CL Brener)) (UniProt Q4DSP6); test: Trypanosoma cruzi tyrosyl tRNA synthetase (TcYRS) SOP; assay type: functional; set-up: scale not given: direction of the effect not stated beside the values; details: 30 µM
T1 sequence (whole entry): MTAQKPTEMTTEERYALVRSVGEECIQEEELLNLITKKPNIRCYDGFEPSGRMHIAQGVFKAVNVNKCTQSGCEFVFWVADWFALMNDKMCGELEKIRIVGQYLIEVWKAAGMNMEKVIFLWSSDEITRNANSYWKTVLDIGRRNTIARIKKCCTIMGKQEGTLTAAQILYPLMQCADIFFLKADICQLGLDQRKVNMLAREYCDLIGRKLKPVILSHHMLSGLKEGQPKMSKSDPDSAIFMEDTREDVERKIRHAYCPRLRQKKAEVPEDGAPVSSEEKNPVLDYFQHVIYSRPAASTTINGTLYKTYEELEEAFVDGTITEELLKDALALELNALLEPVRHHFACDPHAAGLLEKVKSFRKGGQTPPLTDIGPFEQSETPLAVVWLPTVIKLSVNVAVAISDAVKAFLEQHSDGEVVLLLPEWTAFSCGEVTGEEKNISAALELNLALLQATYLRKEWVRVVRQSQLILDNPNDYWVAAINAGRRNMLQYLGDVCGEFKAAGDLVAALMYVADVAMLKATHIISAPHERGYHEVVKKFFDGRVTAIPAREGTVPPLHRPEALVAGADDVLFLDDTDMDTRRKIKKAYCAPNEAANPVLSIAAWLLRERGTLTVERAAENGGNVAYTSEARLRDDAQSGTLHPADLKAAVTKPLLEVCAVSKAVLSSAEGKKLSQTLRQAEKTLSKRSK

| SMILES | Percent Effect [%] |
| --- | --- |
| CC(C)NC(=O)Cn1cc(-c2ccccc2)cn1 | 10.1 |
| Cc1nn(C)c(C)c1C1COCCN1C(=O)c1ccccc1 (stereo not given) | 12.2 |
| O=C(N1CCCO1)[C@@]12CCO[C@@H]1CCN(C1CCCCC1)C2 | 15 |
| CC(C(=O)NCc1ccc(N2CCNC(=O)C2)cc1)n1cncn1 (stereo not given) | 21.9 |
| Cn1cc(CCNC(=O)NCc2nnc3n2CCC3)cn1 | 16.5 |
| CO[C@H]1CN(Cc2cccc(C#N)c2)[C@@H]2COC[C@H]12 | 22.5 |
| CC(NC(=O)c1nc(=O)[nH][nH]1)c1ccc(OCC2CC2)c(F)c1 (stereo not given) | 10.4 |
| c1ccc(-c2noc(CN3CCC(c4ccn[nH]4)CC3)n2)cc1 | 14.6 |
| Cc1csc(N2CCN(C(=O)CCn3cncn3)CC2)n1 | 21.5 |
| Cc1cc(C2CCCN(C(=O)c3cnn(C)c3)C2)ccn1 (stereo not given) | 11.7 |
| CCN(CC)CCNC(=O)c1cnc(C(C)(C)C)s1 | -6.17 |
| CCC(=O)Nc1nnc(CCOc2cccc(OC)c2)s1 | -7.69 |
| CCCn1[nH]cc/c1=N\C(=O)CN1CCCC1c1c(C)nn(C)c1C (stereo not given) | 13.6 |
| O=C(c1ccnnc1)N1C[C@H](Oc2cccnc2)[C@H]2OCCC[C@H]21 | 15.8 |
| COc1ccc(CN2CCC(O)CC2)c(OC)c1 | 9.76 |
| CS(=O)(=O)Cc1cccc(C(=O)NCC2Cc3ccccc3O2)c1 (stereo not given) | 15 |
| O=C(CCc1cccs1)N1CCCCC1Cn1cccn1 (stereo not given) | 21.2 |
| CCOc1ccccc1OC1CCN(C(=O)c2ccc(=O)[nH]n2)CC1 | 19.5 |
| CN(C)CCNC(=O)c1ccc(OC2CCN(S(C)(=O)=O)CC2)c(Cl)c1 | 21 |
| N#Cc1ccc(C(=O)N2CCn3c(Cn4cccn4)cnc3C2)cc1 | 7.5 |

| SMILES | Percent Effect [%] |
| --- | --- |
| Cn1ccc(C(=O)NC2CCC23CCN(C(=O)c2ccncc2)CC3)c1 (stereo not given) | 13.6 |
| CNC(=O)[C@H]1C[C@H]2OCC[C@H]2N(Cc2cccc3ccccc23)C1 | 8.97 |
| COc1ccc(OCCCN2CCOC(Cn3cccn3)C2)cc1 (stereo not given) | 2.53 |
| Cc1nc2ccccc2nc1CN1CCCC1c1c(C)nn(C)c1C (stereo not given) | 17.7 |
| CCN(Cc1cccc(Cl)c1)Cc1nc2c(cnn2C)c(=O)[nH]1 | 18.8 |
| O=C(CN1CCCC1Cn1cncn1)NCCOc1cccc(F)c1 (stereo not given) | 1.24 |
| COc1ccc(CCN2CCN(C(=O)c3scnc3C)CC2)cc1 | 10.4 |
| O=C(c1ccnnc1)N1C[C@@H](OCC2CCCC2)[C@H]2OCCC[C@H]21 | -8.54 |
| CCc1ccc(CCC(=O)N2CCOCC2c2ncon2)cc1 (stereo not given) | 1.22 |
| CC(C)CN(C)c1ccc(C(=O)N2CCCC2c2cnn(C)c2)cn1 (stereo not given) | 23.5 |
| COc1ccc(CNCC(C)Oc2ccccn2)cc1Br (stereo not given) | 12.8 |
| CCc1nc(C2CCCN2CC(=O)Nc2c(C)nn(C)c2C)no1 (stereo not given) | 2.5 |
| Cn1c(Cn2cccn2)nnc1C1CCCN(c2ccncc2)C1 (stereo not given) | 19.5 |
| CN(C)C(=O)N1CCC2(CCCN(Cc3cnn(C)c3)C2)C1 (stereo not given) | 5.13 |
| O=C(C1=CCCC1)N1CCC[C@]2(C[C@@H](Oc3ncccc3F)CO2)C1 | 13.6 |
| Cn1ccc(C(=O)NC2CCC23CCN(C(=O)N2CCCC2)CC3)c1 (stereo not given) | 15.4 |
| Cc1cc(C)c2nc(CN3CCOC(CCO)C3)cc(O)c2c1 (stereo not given) | 14.6 |
| CNS(=O)(=O)c1ccc(C(=O)NC2CCc3nc(C)cn3C2)o1 (stereo not given) | 17.1 |
| O=C(CN1CCC(C(=O)c2cc(F)ccc2F)CC1)NC1CCCC1 | 0 |
| Cc1ncsc1CCC(=O)NCc1cc2n(n1)CCN(C(=O)N(C)C)C2 | 2.56 |

target: Chromo domain-containing protein 1 (Saccharomyces cerevisiae (strain ATCC 204508 / S288c) (Baker's yeast)) (UniProt P32657); test: ScCHD-1 Enzyme Inhibition Assay; assay type: functional; set-up: scale not given: in the data most compounds retested in dose-response had high values; details: 30 µM
Sequence (P32657 whole entry, the tested form may be a part): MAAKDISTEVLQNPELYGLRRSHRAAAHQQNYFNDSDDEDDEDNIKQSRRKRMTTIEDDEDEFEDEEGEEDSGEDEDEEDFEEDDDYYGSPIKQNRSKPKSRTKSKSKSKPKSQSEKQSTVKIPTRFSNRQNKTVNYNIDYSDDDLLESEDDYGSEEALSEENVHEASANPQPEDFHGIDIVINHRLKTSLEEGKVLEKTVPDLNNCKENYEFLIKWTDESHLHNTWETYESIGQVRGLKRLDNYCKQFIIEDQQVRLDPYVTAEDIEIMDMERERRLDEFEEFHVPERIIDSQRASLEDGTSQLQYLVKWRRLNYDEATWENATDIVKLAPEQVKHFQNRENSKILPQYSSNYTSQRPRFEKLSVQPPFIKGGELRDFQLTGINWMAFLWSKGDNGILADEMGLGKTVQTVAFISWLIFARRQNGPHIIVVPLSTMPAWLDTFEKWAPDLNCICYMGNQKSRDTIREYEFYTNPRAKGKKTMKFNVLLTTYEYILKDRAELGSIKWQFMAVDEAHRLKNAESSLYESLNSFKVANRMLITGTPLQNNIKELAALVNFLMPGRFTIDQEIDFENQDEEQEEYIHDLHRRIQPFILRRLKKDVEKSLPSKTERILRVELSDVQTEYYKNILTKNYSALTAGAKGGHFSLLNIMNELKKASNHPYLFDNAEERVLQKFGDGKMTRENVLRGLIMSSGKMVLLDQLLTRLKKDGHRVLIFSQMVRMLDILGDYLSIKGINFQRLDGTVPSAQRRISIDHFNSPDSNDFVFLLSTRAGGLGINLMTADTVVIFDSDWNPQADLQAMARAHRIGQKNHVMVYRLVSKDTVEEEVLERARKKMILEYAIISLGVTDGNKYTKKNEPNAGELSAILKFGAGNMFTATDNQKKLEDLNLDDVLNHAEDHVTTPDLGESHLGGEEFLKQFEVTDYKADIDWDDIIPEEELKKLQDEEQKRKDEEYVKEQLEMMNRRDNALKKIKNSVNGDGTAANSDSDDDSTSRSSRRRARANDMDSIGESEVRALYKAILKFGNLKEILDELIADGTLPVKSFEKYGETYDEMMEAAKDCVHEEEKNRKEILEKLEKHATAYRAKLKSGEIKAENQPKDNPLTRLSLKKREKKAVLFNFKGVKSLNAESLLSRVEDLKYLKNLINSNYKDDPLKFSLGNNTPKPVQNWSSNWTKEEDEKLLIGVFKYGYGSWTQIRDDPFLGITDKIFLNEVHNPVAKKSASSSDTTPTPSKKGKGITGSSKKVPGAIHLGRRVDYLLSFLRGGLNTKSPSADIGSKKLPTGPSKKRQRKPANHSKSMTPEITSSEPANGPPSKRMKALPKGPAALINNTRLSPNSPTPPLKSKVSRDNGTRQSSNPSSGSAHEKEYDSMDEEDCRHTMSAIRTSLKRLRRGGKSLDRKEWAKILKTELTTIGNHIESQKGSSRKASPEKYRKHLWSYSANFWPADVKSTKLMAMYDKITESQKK

| SMILES | Percent Effect [%] |
| --- | --- |
| CC(C)NC(=O)Cn1cc(-c2ccccc2)cn1 | 1.99 |
| Cc1nn(C)c(C)c1C1COCCN1C(=O)c1ccccc1 (stereo not given) | 11.3 |
| O=C(N1CCCO1)[C@@]12CCO[C@@H]1CCN(C1CCCCC1)C2 | -10.2 |
| CC(C(=O)NCc1ccc(N2CCNC(=O)C2)cc1)n1cncn1 (stereo not given) | -12.2 |
| Cn1cc(CCNC(=O)NCc2nnc3n2CCC3)cn1 | -6.44 |
| CO[C@H]1CN(Cc2cccc(C#N)c2)[C@@H]2COC[C@H]12 | -5.96 |
| CC(NC(=O)c1nc(=O)[nH][nH]1)c1ccc(OCC2CC2)c(F)c1 (stereo not given) | -13.1 |
| c1ccc(-c2noc(CN3CCC(c4ccn[nH]4)CC3)n2)cc1 | -1.3 |
| Cc1csc(N2CCN(C(=O)CCn3cncn3)CC2)n1 | -6.07 |
| Cc1cc(C2CCCN(C(=O)c3cnn(C)c3)C2)ccn1 (stereo not given) | -9.36 |
| CCN(CC)CCNC(=O)c1cnc(C(C)(C)C)s1 | -0.603 |
| CCC(=O)Nc1nnc(CCOc2cccc(OC)c2)s1 | -2 |
| CCCn1[nH]cc/c1=N\C(=O)CN1CCCC1c1c(C)nn(C)c1C (stereo not given) | -10.6 |
| O=C(c1ccnnc1)N1C[C@H](Oc2cccnc2)[C@H]2OCCC[C@H]21 | -3.24 |
| COc1ccc(CN2CCC(O)CC2)c(OC)c1 | -0.716 |
| CS(=O)(=O)Cc1cccc(C(=O)NCC2Cc3ccccc3O2)c1 (stereo not given) | -4.73 |
| O=C(CCc1cccs1)N1CCCCC1Cn1cccn1 (stereo not given) | -15.9 |
| CCOc1ccccc1OC1CCN(C(=O)c2ccc(=O)[nH]n2)CC1 | -2.32 |
| CN(C)CCNC(=O)c1ccc(OC2CCN(S(C)(=O)=O)CC2)c(Cl)c1 | -4.57 |
| N#Cc1ccc(C(=O)N2CCn3c(Cn4cccn4)cnc3C2)cc1 | -3.56 |

| SMILES | Percent Effect [%] |
| --- | --- |
| Cn1ccc(C(=O)NC2CCC23CCN(C(=O)c2ccncc2)CC3)c1 (stereo not given) | 0.95 |
| CNC(=O)[C@H]1C[C@H]2OCC[C@H]2N(Cc2cccc3ccccc23)C1 | -9.11 |
| COc1ccc(OCCCN2CCOC(Cn3cccn3)C2)cc1 (stereo not given) | -3.35 |
| Cc1nc2ccccc2nc1CN1CCCC1c1c(C)nn(C)c1C (stereo not given) | -26.1 |
| CCN(Cc1cccc(Cl)c1)Cc1nc2c(cnn2C)c(=O)[nH]1 | -17.4 |
| O=C(CN1CCCC1Cn1cncn1)NCCOc1cccc(F)c1 (stereo not given) | 5.23 |
| COc1ccc(CCN2CCN(C(=O)c3scnc3C)CC2)cc1 | -3.62 |
| O=C(c1ccnnc1)N1C[C@@H](OCC2CCCC2)[C@H]2OCCC[C@H]21 | -5.93 |
| CCc1ccc(CCC(=O)N2CCOCC2c2ncon2)cc1 (stereo not given) | 8.82 |
| CC(C)CN(C)c1ccc(C(=O)N2CCCC2c2cnn(C)c2)cn1 (stereo not given) | -10.4 |
| COc1ccc(CNCC(C)Oc2ccccn2)cc1Br (stereo not given) | -11.9 |
| CCc1nc(C2CCCN2CC(=O)Nc2c(C)nn(C)c2C)no1 (stereo not given) | 1.02 |
| Cn1c(Cn2cccn2)nnc1C1CCCN(c2ccncc2)C1 (stereo not given) | -1.63 |
| CN(C)C(=O)N1CCC2(CCCN(Cc3cnn(C)c3)C2)C1 (stereo not given) | -0.435 |
| O=C(C1=CCCC1)N1CCC[C@]2(C[C@@H](Oc3ncccc3F)CO2)C1 | -3.32 |
| Cn1ccc(C(=O)NC2CCC23CCN(C(=O)N2CCCC2)CC3)c1 (stereo not given) | 1.18 |
| Cc1cc(C)c2nc(CN3CCOC(CCO)C3)cc(O)c2c1 (stereo not given) | -1.34 |
| CNS(=O)(=O)c1ccc(C(=O)NC2CCc3nc(C)cn3C2)o1 (stereo not given) | -10.4 |
| O=C(CN1CCC(C(=O)c2cc(F)ccc2F)CC1)NC1CCCC1 | -3.84 |
| Cc1ncsc1CCC(=O)NCc1cc2n(n1)CCN(C(=O)N(C)C)C2 | -1.68 |
